Only some compounds are listed: those with a hit (about 27% of all), similar ones and a draw of the others.
CYP2C19 inh: inhibitors of human CYP2C19; CYP2C19 Supersomes, luciferin-H EGE luminescence, 30 min; inhibition, % at 5 µM; 96,000 tested, 21% active;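 active = CYP2C19 inhibition above a set limit at 5 µM in the primary screen, cut at about 50% in these data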
CYP2C9 inhib: inhibitors of human CYP2C9 | CYP2C9 Supersomes, luciferin-H conversion, luminescence | 96,000 tested, 20% active | inhibition, % at 5 µM | P11712;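 active = blocking of liver enzyme CYP2C9 beyond about 50% at 5 µM, limit read from the data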
CYP2C19 activ: increases human CYP2C19 enzyme activity | P33261 | recombinant CYP2C19, luciferin-H EGE luminescence; hits give high values; 0 = fully inhibited enzyme, 1 = untreated enzyme | activation factor at 5 µM | 96,000 tested, under 10 active | AID 1025;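 active = activation factor of at least 2 at 5 µM in the primary screen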
CYP2C9 activ: activators of human CYP2C9; P11712; recombinant CYP2C9, luciferin-H conversion, luminescence; hits give high values; factor 1 = untreated enzyme, 0 = blocked; activation factor at 5 µM; 96,000 tested, 1.4% active; AID 1024;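 active = activation factor of 2 or more for CYP2C9 at a 5 µM dose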
Cav3 T inh: human Cav3.2 channel inhibition, primary screen. O95180. Cav3.2-expressing cells, Fluo-4 calcium fluorescence FDSS; hits give low values. B-score at 10 µM. 100,000 tested, 4% active. AID 449739;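 active = single-dose well whose peak fluorescence ratio is a statistical outlier from its plate by either plate-standardised score or position-corrected B-score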
Of the large screens only hits and unclear results are named; the others gave an inactive call.

Cn1c(SCC(N)=O)nnc1-c1ccccc1	none
CC1CCc2c(C(=O)Oc3cccc(-n4cnnn4)c3)csc2C1 (configuration not stated)	none
COC(=O)C(C#N)c1nc2ccccc2nc1N1CCCC1 (configuration not stated)	none
CC(C)C(c1nnnn1Cc1cccs1)N1CCN(c2ccccc2)CC1 (configuration not stated)	none
COCc1cc(=O)n2[nH]c(C(F)(F)F)nc2n1	none
COc1ccc(Cn2nnnc2C(c2ccccc2Cl)N2CCN(C3CCCC3)CC2)cc1 (configuration not stated)	CYP2C19 inh 78
CNc1nc(SCc2ccc(C)cc2)nc2c1CCCC2	CYP2C19 inh 96, CYP2C9 inhib 73, Cav3 T inh -6
COc1ccc(CCNC(=O)CN(c2ccc(OC)c(OC)c2)S(C)(=O)=O)cc1OC	none
COCCCNC(=O)CSC1=Nc2ccccc2C2=NC(Cc3c[nH]c4ccccc34)C(=O)N12 (configuration not stated)	none (no result: Cav3 T inh)
CCOc1ccc(-c2cc(CCCC(=O)NCc3ccc(C)cc3)no2)cc1	CYP2C9 inhib 53.3 (no result: Cav3 T inh)
COc1ccc(CCNC(=O)c2noc3c2CCCC3)cc1OC	none
Cc1ccc(S(=O)(=O)Nc2nc3ccccc3s2)cc1	none
O=C(CSc1nc2ccccc2c(=O)n1CCCO)NCc1ccccc1	none
COc1ccc(NC(=O)C2CCCCN2S(=O)(=O)c2ccc(F)cc2)cc1 (configuration not stated)	CYP2C19 inh 68
O=C(c1nn(Cc2ccccc2)c(=O)c2ccccc12)N1CCN(c2ccccn2)CC1	Cav3 T inh -5.6
CCc1ccc(S(=O)(=O)NCc2csc(C)n2)s1	none (no result: CYP2C19 inh, CYP2C9 inhib, CYP2C19 activ, CYP2C9 activ)
CC1CC(=O)NN=C1c1ccc(N(C)C)c([N+](=O)[O-])c1 (configuration not stated)	none
O=C(Nc1ccc(F)cc1F)c1noc2c1CCC2	none
CCOC(=O)C1CCN(S(=O)(=O)c2cnc[nH]2)CC1	CYP2C19 inh 57.9, CYP2C9 inhib 97.5
CCCCSc1nc(C)c(CC(=O)OC)c(=O)[nH]1	none
CN(CC(=O)NC1CCCCCC1)S(=O)(=O)c1ccccc1	none
COc1ccc(OC)c(C2CC(=O)NC(SC)=C2C#N)c1 (configuration not stated)	CYP2C9 inhib 63.8 (no result: Cav3 T inh)
O=C1c2ccccc2C(=O)C12OC(c1ccccc1)C1(C(=O)c3ccccc3C1=O)C2c1cccc([N+](=O)[O-])c1 (configuration not stated)	none (no result: CYP2C19 inh, CYP2C9 inhib, CYP2C19 activ, CYP2C9 activ)
CCn1c(SCC(=O)Nc2nonc2C)nnc1-c1ccoc1C	none
COc1cc(OC)cc(C(=O)N2CCCc3ccccc32)c1	CYP2C19 inh 76
O=C(NCCCN1CCOCC1)c1cc(-c2ccc(Br)cc2)on1	none
Cc1ccc(C(=O)N/C(=C\c2ccco2)C(=O)NCCCn2ccnc2)cc1C	CYP2C19 inh 79, CYP2C9 inhib 71
COC(=O)c1ccc(Sc2nnnn2-c2ccccc2)c([N+](=O)[O-])c1	CYP2C19 inh 66
Cc1c(NC(=O)CCN2C(=O)c3ccccc3C2=O)c(=O)n(-c2ccccc2)n1C	none
Cc1nc(C#N)c(NCc2ccc3c(c2)OCO3)o1	CYP2C19 inh 92 (no result: Cav3 T inh)
O=C(CSc1nnc(C2COc3ccccc3O2)o1)NC1CCCCC1 (configuration not stated)	CYP2C19 inh 50.4, CYP2C9 inhib 58.3
NCCCN1CCOCC1	none
CCNc1cc2oc(=O)c(CN3CCOCC3)c(C)c2cc1C	CYP2C9 activ 3.3
O=C(CSc1nnnn1C1CCCCC1)Nc1ccc2c(c1)OCO2	CYP2C9 inhib 53
Cc1ccc(NC(=O)N2CCC(NC(=O)C(C)(C)C)CC2)cc1	none
O=C(Nc1ccc(O)c2c(=O)cc(-c3cccc(Cl)c3)oc12)c1ccccc1Cl	none (no result: CYP2C19 inh, CYP2C9 inhib, CYP2C19 activ, CYP2C9 activ)
Cc1cc(C)cc(-n2nnc(C(=O)NCc3ccc4c(c3)OCO4)c2N)c1	Cav3 T inh -5.4 (no result: CYP2C19 inh, CYP2C9 inhib, CYP2C19 activ, CYP2C9 activ)
CC1CCN(C2(O)C(=O)Nc3ccc([N+](=O)[O-])cc32)CC1 (configuration not stated)	CYP2C9 inhib 66
O=S(=O)(c1ccc2c(c1)OCCO2)N1CCC(c2nc3ccccc3[nH]2)CC1	CYP2C19 inh 63
CCN1C(=O)c2cccc3c(NC(=O)C4CCCCC4)ccc1c23	none
Cc1ccc(NC(=O)N(Cc2ccco2)C(C)c2ccco2)cc1C (configuration not stated)	Cav3 T inh -4.6
CC1(OC(=O)c2cccs2)C(=O)C=C2C=C(C3CC3)OC=C2C1=O (configuration not stated)	Cav3 T inh -2.8 (no result: CYP2C19 inh, CYP2C9 inhib, CYP2C19 activ, CYP2C9 activ)
CCOC(=O)c1ccccc1NC(=O)COC(=O)c1ccc(C)c(S(=O)(=O)N2CCOCC2)c1	CYP2C9 inhib 61
CCOC(=O)C(C)Sc1nc2ccccc2c(=O)n1CC (configuration not stated)	CYP2C19 inh 77, CYP2C9 inhib 63 (no result: Cav3 T inh)
O=C(Nc1ccc(N2CCOCC2)cc1)Nc1ccc2nc(-c3ccco3)c(-c3ccco3)nc2c1	none (no result: CYP2C19 inh, CYP2C9 inhib, CYP2C19 activ, CYP2C9 activ)
Cc1ccc(C(=O)NCCSc2c(C)[nH]c3ccccc23)cc1[N+](=O)[O-]	Cav3 T inh -6.9 (no result: CYP2C19 inh, CYP2C9 inhib, CYP2C19 activ, CYP2C9 activ)
COc1ccccc1N(C(=O)c1snc(C(N)=O)c1N)C(C(=O)NC1CCCC1)c1ccco1 (configuration not stated)	CYP2C19 inh 62
CCOc1ccc(N2C(=O)CC(N3CC(C)OC(C)C3)C2=O)cc1 (configuration not stated)	none (no result: Cav3 T inh)
COC(=O)c1c(C(=O)OC)c(C)n(Cc2cccnc2)c1C	CYP2C9 inhib 51
CCOC(=O)CSC1=Nc2ccccc2C2=NC(CC(=O)NCc3ccccc3)C(=O)N12 (configuration not stated)	CYP2C9 inhib 57
CCOC(=O)N1CCC(N2C(=O)c3ccccc3C2=O)CC1	none
O=C(CSc1cn(Cc2cccc(F)c2)c2ccccc12)NCc1ccc(F)cc1	none (no result: CYP2C19 inh, CYP2C9 inhib, CYP2C19 activ, CYP2C9 activ)
O=C(COC(=O)CCN1C(=O)c2ccccc2C1=O)Nc1ccc(S(=O)(=O)N2CCCC2)cc1	CYP2C19 inh 54.4, CYP2C9 inhib 96.1
CCOc1ccc(CSC(=N)N)cc1[N+](=O)[O-]	none (no result: Cav3 T inh)
COc1cc(Cl)cc(C2NC(=O)NC(C)=C2C(C)=O)c1OCC(=O)O (configuration not stated)	none
Cn1cc(S(=O)(=O)NCc2cccs2)c(=O)n(C)c1=O	none
